Here are results for eight compounds from PubChem BioAssay (Tox21).

Values without a mark were called inactive. Records with an inconclusive call do not appear. The source made the active and inactive calls. Unless noted, calls follow the shape of the dose curve; as a rule, active = well fitted curve in the direction sought with a large enough effect in the repeat runs; inconclusive = weak or mixed curves; inactive = no such curve, though single readings can be large; an effect the other way counts as inactive or inconclusive.

Assay [1] can be described thus: qHTS RealTime-Glo MT Cell Viability Assay in HEK293 cells - 8 hour (AID 1224887). Also: nearly all actives have a fitted effect of over 50% in size. Also: potency is read from the fitted curve at half-maximal effect. Summed up:
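600 cells/well were plated with the nonlytic NanoLuc/prosubstrate reagent, pre-incubated 5 h, then given 23 nL of compound in DMSO. Incubation at 37 C for 40 h, with luminescence from viable-cell-reduced substrate read repeatedly from 0 h.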

Assay [2] is described as follows: A CellTox Green Cytotoxicity Assay to monitor cytotoxicity in HEK293 cells - 16 hour (AID 1224888). Also: nearly all actives have a fitted effect of over 35% in size. Also: potency is read from the fitted curve at half-maximal effect. An outline of the steps:
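HEK293 cells, 600/well, were preincubated 5 hours and then exposed to compounds at 37 C for up to 40 hours. A cell-impermeant cyanine dye staining dead-cell DNA was read by fluorescence at 0, 8, 16, 24, 32 and 40 h time points.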

Assay [3] in a line: A CellTox Green Cytotoxicity Assay to monitor cytotoxicity in HepG2 cells - 8 hour (AID 1224890). Also: nearly all actives have a fitted effect of over 45% in size. Also: potency is read from the fitted curve at half-maximal effect. An outline of the steps:
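HepG2 cells, 600/well, preincubated 5 h with CellTox Green dye, then exposed to Tox21 compounds in DMSO at 37 C for up to 40 h. Dead-cell DNA fluorescence read at the indicated time point.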

The nature of assay [4]: qHTS assay to identify small molecule antagonists of the androgen receptor (AR) signaling pathway using the MDA cell line in the presence of 0.5 nM R1881 - cell viability counter screen (AID 1259242). Also: nearly all actives have a fitted effect of over 45% in size. Summed up: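 MDA-kb2 cells (MMTV-luciferase, AR/GR responsive) were treated with compounds plus 0.5 nM R1881 (final) for 16 hr at 37C, 0% CO2. Viability was then read in the same wells as live-cell protease fluorescence (CellTiter-Fluor, 30 min).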
On the technique in general: Quantitative high-throughput screening tests each substance at several concentrations.

Assay [5] concerns the target Androgen receptor (Homo sapiens) (UniProt P10275). The assay is described as follows: qHTS assay to identify small molecule antagonists of the androgen receptor (AR) signaling pathway using the MDA cell line in the presence of 0.5 nM R1881 (AID 1259243). Also: nearly all actives have a fitted effect of over 50% in size. Also: potency is read from the fitted curve at half-maximal effect. Summed up: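 MDA-kb2 cells (MMTV-luciferase, responsive to AR and GR) at 3,000/well, rested 5 h at 37C, 0% CO2, then given compounds plus 0.5 nM R1881 (final) for 16 hr. Luciferase read with ONE-Glo after 30 min at room temperature.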

A short description of assay [6]: qHTS assay to identify small molecule HDAC inhibitors (AID 1259364). Also: top concentration of the series differs between compounds; nearly all actives have a fitted effect of over 45% in size. An outline of the steps:
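Wild-type HCT-116 cells, plated overnight at 37 C, exposed to compounds 2 hr at 37 C; luminogenic HDAC-Glo substrate then added 30 min at room temperature. Luminescence reports relative endogenous class I/II HDAC activity.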

A short description of assay [7]: qHTS assay to identify small molecule agonists of the sonic hedgehog signaling (Shh) pathway (AID 1259368; calls by dose curve;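 also: NIH/3T3-derived 3T3Gli1-Luc cells carrying a stable Gli1-driven firefly luciferase reporter; series mostly up to about 92 µM; nearly all actives have a fitted effect of over 15% in size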). Summed up:
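NIH/3T3-derived 3T3Gli1-Luc cells with stably integrated Gli1-driven firefly luciferase, 2,000 cells/well, compounds added after 4 hr. Incubated 24 hr at 37C, 5% CO2; luminescence read after 30 min with luciferase reagent at room temperature.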

The target of assay [8] is Androgen receptor (Homo sapiens) (UniProt P10275). Description: qHTS assay to identify small molecule agonists of the androgen receptor (AR) signaling pathway in the presence of an antagonist (AID 1259381; calls by dose curve; also: nearly all actives have a fitted effect of over 15% in size). Summed up:
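MDA-kb2 cells carrying MMTV-luciferase (AR/GR responsive), 3,000 cells/well, co-treated with 3.0 uM nilutamide final. Compounds at 15 concentrations, 16 hr at 37C without CO2. Luciferase luminescence read after 30 min with ONE-Glo.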

Assay [9] is described as follows: qHTS assay to identify small molecule phospholipidosis (PLD) inducers (AID 1259344; active = well fitted curve in the direction sought with a large enough effect; an effect the other way counts as inactive or inconclusive). Summed up:
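Phospholipidosis is scored by imaging LipidTOX-stained pits in HepG2 cells exposed to compound for 24 h at 37 C; pit counts and integrated intensities per well and per cell serve as outputs.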

Assay [10] in a line: qHTS assay to identify small molecule HDAC inhibitors - cell viability counter screen (AID 1259365). Also: series mostly up to about 92 µM; nearly all actives have a fitted effect of over 50% in size. Summed up: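 To flag cytotoxic hits, 1,500 wild-type HCT-116 cells per well, plated the day before, receive test compounds for 2hr at 37 C before CellTiter-Glo reagent and a luminescence read.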
The nature of assay [11]: qHTS assay to identify small molecule agonists of the sonic hedgehog signaling (Shh) pathway - cell viability counter screen (AID 1259366). Also: nearly all actives have a fitted effect of over 50% in size. Also: potency is read from the fitted curve at half-maximal effect. An outline of the steps:
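Fluorescence from CellTiter-Fluor reports live cells in this counter screen. NIH/3T3-derived Gli1-Luc reporter cells receive test compounds for 24hr at 37C; reagent goes in at 23hr.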

Assay [12] is described as follows: qHTS assay to identify small molecule antagonists of the sonic hedgehog signaling (Shh) pathway - cell viability counter screen (AID 1259367). Also: nearly all actives have a fitted effect of over 55% in size. Also: potency is read from the fitted curve at half-maximal effect. An outline of the steps:
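Cells: 3T3 Gli1-Luc, 2,000/well, 4 hr pre-incubation. Compounds in DMSO, then conditioned medium. Incubation 24 hr, 37C, 5% CO2. CellTiter-Fluor at 23 hr, 1 hr, fluorescence.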

The nature of assay [13]: qHTS assay to identify small molecule agonists of the androgen receptor (AR) signaling pathway in the presence of an antagonist - cell viability counter screen (AID 1259379). Also: nearly all actives have a fitted effect of over 25% in size. Also: potency is read from the fitted curve at half-maximal effect. An outline of the steps:
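MDA-kb2 cells (MMTV-luciferase, AR/GR), 3,000/well, 5 h attachment, then 3.0 µM nilutamide (final) and compounds at 15 concentrations. Viability by CellTiter-Fluor fluorescence after 16 h at 37 °C, 0% CO2, in the reporter wells.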

Assay [14] in a line: qHTS RealTime-Glo MT Cell Viability Assay in HepG2 cells - 0 hour (AID 1224889). Also: nearly all actives have a fitted effect of over 50% in size. An outline of the steps: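 Luminescence read-out: viable HepG2 cells reduce a prosubstrate to a NanoLuc substrate, giving a signal proportional to live cell number. Reads taken at 0, 8, 16, 24, 32 and 40 h of compound exposure at 37 C.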
Assay [15] is described as follows: qHTS assay to identify small molecule antagonists of the estrogen receptor alpha (ER-alpha) signaling pathway using the BG1 cell line in the presence of 0.1 nM 17-beta-estradiol - cell viability counter screen (AID 1259241). Also: nearly all actives have a fitted effect of over 40% in size. Summed up:
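CellTiter-Fluor read (30 min, 37C) on ER-alpha/ERE-luc VM7Luc4E2 cells; 22 hr compound treatment; agonist 0.1 nM E2 final; same-well multiplex.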

The nature of assay [16]: qHTS assay to identify small molecule antagonists of the sonic hedgehog signaling (Shh) pathway (AID 1259369; calls by dose curve; also: nearly all actives have a fitted effect of over 45% in size; also: potency is read from the fitted curve at half-maximal effect). Summed up:
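NIH/3T3-derived Gli1-Luc reporter cells plated 4 h, dosed with compound, then stimulated with conditioned medium for 24 h at 37 C. Firefly luciferase luminescence read after 30 min with detection reagent at room temperature.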

Assay [17] addresses Estrogen receptor beta (Homo sapiens) (UniProt Q92731). The assay is described as follows: qHTS assay to identify small molecule agonists of the estrogen receptor beta (ER-beta) signaling pathway (AID 1259377; active = well fitted activation curve with a large enough effect in the signal ratio in the repeat runs, not every such curve was filed as active; the % refers to the signal ratio). Summed up:
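Screening used GripTite ER-beta-UAS-bla cells held in 2% charcoal-stripped FBS medium. After overnight (16 hr) compound incubation at 37C, beta-lactamase activity was detected with a FRET substrate by fluorescence.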

Assay [18] shares this target. Description: qHTS assay to identify small molecule antagonists of the estrogen receptor beta (ER-beta) signaling pathway (AID 1259378; active = well fitted inhibition curve with a large enough effect in the signal ratio in the repeat runs, not every such curve was filed as active; the % refers to the signal ratio; also: potency is read from the fitted curve at half-maximal effect). Summed up:
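Antagonist mode: compounds added to beta-lactamase reporter HEK293T ER-beta-UAS cells stimulated with E2 (1nM final), 16 hr at 37C. LiveBLAzer B/G FRET substrate, 2 hours room temperature, fluorescence read-out.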

Assay [19] concerns the target Estrogen receptor (Homo sapiens) (UniProt P03372). The assay is described as follows: qHTS assay to identify small molecule antagonists of the estrogen receptor alpha (ER-alpha) signaling pathway using the BG1 cell line in the presence of 0.1 nM 17-beta-estradiol (AID 1259244). Also: nearly all actives have a fitted effect of over 50% in size. Also: potency is read from the fitted curve at half-maximal effect. An outline of the steps: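 VM7Luc4E2 cells (endogenous full-length ER-alpha, 4×ERE-luciferase), kept 5 days in phenol red-free, charcoal-stripped FBS medium; 4,000 cells/well. Compounds added with 0.1 nM (final) 17beta-estradiol, 22 hr at 37C; luminescence read with ONE-Glo after 30 min.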

Assay [20] is described as follows: qHTS assay to identify small molecule agonists of the estrogen receptor beta (ER-beta) signaling pathway - cell viability counter screen (AID 1259380). Also: nearly all actives have a fitted effect of over 30% in size. Also: potency is read from the fitted curve at half-maximal effect. Summed up: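 ER-beta-UAS-bla HEK293T cells in medium with 2% charcoal-stripped FBS, pre-incubated 6 hr, then treated 16 hr at 37C. Cytotoxicity read in the same wells by CellTiter-Glo luminescence after 30 min at room temperature.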

Chain of Estrogen receptor beta (Homo sapiens) (Q92731 whole entry, looked up): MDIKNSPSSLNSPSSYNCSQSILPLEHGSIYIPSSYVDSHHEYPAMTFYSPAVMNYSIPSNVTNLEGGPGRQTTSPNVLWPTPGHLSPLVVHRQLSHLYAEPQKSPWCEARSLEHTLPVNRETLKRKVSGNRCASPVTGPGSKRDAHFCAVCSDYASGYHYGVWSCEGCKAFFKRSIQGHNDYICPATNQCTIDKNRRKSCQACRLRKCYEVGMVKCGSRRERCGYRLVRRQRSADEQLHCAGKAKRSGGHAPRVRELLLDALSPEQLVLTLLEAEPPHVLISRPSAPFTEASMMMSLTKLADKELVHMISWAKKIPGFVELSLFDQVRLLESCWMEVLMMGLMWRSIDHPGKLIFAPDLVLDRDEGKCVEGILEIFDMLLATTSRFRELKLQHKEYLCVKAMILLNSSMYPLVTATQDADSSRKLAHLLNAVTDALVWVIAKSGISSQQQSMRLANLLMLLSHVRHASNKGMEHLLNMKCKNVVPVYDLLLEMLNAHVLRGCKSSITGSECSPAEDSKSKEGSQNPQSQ
Chain of Androgen receptor (Homo sapiens) (P10275 whole entry, looked up): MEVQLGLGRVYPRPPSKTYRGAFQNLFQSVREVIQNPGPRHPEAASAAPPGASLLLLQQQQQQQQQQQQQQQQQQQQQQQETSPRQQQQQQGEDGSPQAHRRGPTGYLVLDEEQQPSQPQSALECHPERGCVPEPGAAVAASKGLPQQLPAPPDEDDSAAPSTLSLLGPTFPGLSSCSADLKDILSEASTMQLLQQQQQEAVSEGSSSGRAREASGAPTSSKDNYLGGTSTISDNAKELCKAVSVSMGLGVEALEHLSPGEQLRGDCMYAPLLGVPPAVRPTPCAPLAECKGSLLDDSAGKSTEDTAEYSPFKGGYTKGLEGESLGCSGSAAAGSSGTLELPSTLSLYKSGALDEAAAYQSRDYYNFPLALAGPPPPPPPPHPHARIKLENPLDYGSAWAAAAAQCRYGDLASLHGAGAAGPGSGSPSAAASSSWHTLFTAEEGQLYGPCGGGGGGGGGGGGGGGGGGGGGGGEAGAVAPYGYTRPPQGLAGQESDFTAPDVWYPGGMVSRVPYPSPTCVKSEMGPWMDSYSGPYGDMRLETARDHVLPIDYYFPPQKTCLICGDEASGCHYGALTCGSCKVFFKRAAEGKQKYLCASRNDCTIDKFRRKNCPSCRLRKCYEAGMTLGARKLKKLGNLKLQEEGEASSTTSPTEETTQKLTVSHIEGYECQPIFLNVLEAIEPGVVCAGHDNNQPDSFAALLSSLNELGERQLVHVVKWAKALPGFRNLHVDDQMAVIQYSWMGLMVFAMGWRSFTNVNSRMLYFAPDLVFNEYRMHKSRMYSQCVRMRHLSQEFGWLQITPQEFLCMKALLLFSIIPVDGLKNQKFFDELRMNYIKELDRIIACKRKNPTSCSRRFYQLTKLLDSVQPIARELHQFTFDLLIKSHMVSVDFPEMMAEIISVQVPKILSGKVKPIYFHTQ
Chain of Estrogen receptor (Homo sapiens) (P03372 whole entry, looked up): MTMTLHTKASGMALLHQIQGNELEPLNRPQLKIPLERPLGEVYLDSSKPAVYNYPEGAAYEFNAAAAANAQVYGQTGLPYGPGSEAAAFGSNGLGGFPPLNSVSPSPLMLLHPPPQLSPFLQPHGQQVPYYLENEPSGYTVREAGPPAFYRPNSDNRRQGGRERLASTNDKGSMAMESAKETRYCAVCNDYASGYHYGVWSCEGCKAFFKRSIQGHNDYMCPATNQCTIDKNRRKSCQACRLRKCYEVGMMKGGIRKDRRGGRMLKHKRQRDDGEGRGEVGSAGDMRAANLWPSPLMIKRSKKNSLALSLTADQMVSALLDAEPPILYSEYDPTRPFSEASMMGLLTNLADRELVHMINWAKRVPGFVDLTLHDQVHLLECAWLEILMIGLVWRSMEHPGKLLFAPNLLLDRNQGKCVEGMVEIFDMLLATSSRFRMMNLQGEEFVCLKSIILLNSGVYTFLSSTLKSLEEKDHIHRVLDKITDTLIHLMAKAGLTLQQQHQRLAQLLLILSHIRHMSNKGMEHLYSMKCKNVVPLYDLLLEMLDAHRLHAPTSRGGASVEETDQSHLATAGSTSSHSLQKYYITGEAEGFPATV

For the compound `COCCC(=O)OC`, the Potency result in assay [1], in [2], in [3], in [4], in assay [5] and in [6] was “inactive” in each case. The Potency result in assay [7] and in assay [8] was “inactive” throughout.
Consider `CCC(C)(C)c1ccc(CC(C)CN2C[C@@H](C)O[C@@H](C)C2)cc1` (some centres not stated), for which the Potency entry in assay [1], in [4], in [9], in assay [6], in [10] and in [11] was “inactive” throughout. In addition, the Potency entry in assay [12], in assay [7] and in assay [13] was “inactive” each time. Moreover, in [2], the Potency is 23.9 µM (active).
Turning to `NCc1ccco1`, the Potency entry in assay [1], in assay [14], in assay [3], in assay [15], in assay [4] and in [6] was “inactive” throughout. Moreover, the Potency entry in assay [10], in assay [11], in assay [12], in assay [7], in [16] and in assay [18] was “inactive” in each case. The outcome in assay [17] was inactive.
Regarding `O=C1CCC/C=C\CCCCCCCCCC1`, the Potency result in assay [1], in [2], in [3], in assay [15], in assay [4] and in assay [6] was “inactive” throughout. The Potency result in assay [10], in assay [11], in assay [7] and in assay [18] was “inactive” throughout. Besides, the result in assay [17] was inactive.
In the case of `CCCCCCCCOC(=O)c1cc(O)c(O)c(O)c1`, the Potency in assay [1] was 5.49 µM (active); in [19], 24.3 µM (active); in [11] it was 24.3 µM (active); in assay [16] it was 2.17 µM (active); in [18], 15.4 µM (active); in assay [13], 17.2 µM (active). In assay [20], the Potency was 68.6 µM (active). Further, the Potency result in assay [14], in assay [6], in assay [10] and in assay [7] was “inactive” throughout. Further, in [17], the outcome was inactive.
As for `COc1cc(/C=C/C(=O)CC(=O)/C=C/c2ccc(O)c(OC)c2)ccc1O`, the Potency in [1] is 6.96 µM (active); in [2], 49.3 µM (active); in assay [3], 49.3 µM (active); in assay [5] it was 15.4 µM (active); in assay [11], 30.8 µM (active); in assay [12], 24.5 µM (active). Further, the values for the Potency in assay [16] and in assay [13] were 8.69 µM (active) and 54.8 µM (active), respectively. Further, the Potency entry in assay [15], in assay [9], in assay [6] and in [8] was “inactive” each time.
`CC(C)=CCC[C@H](C)CC=O`: the Potency entry in assay [1], in [14], in [3], in assay [4], in [6] and in assay [11] was “inactive” in each case. Moreover, the Potency result in assay [12], in assay [7], in assay [16], in assay [13] and in assay [20] was “inactive” in each case.
With `Nc1c(Br)cc([N+](=O)[O-])cc1Br`, the Potency result in assay [1], in assay [2], in [3], in assay [4], in assay [19] and in assay [6] was “inactive” throughout. In addition, the Potency result in assay [10], in assay [11], in assay [12], in assay [7], in assay [16] and in assay [18] was “inactive” in each case. Further, the Potency entry in assay [13] and in assay [20] was “inactive” throughout. In addition, the compound was classed as inactive in assay [17].
